Rows were chosen to be rich in hits. Some 5.4% of all compounds tested hit in one or more screens of this group.
RORgamma inh: blocks mouse ROR gamma transcriptional activity | AID 2551 | Drosophila S2 Gal4-RORgamma UAS-luciferase reporter, 20 h | Potency, µM (doses to about 53.6 µM), for inactives: at the highest dose activity change, negative = inhibition, actives largely listed as inhibitors | hit rate 5.4% among 310,000; also: potency is read from the fitted curve at half-maximal effect; % is scaled to controls: 0 for no effect and ±100 for the full control effect; nearly all actives have a fitted effect of over 60% in size
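Using a luciferase readout, inhibitors were identified by reduced reporter activity in Drosophila cells coexpressing a copper-inducible Gal4–ROR gamma fusion and UAS-driven Photinus luciferase, incubated 20 hr after 700 uM copper sulfate.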
p53 reactivation: restores transcriptional activity of mutant p53 | Potency, µM (titrated, usually from 92.2 µM), for inactives: at the highest dose activity change, positive = activation, hits mostly activators | H1299 p53-A138V BP100-luciferase reporter, luminescence, 24 h | hit rate 0.063% among 320,000; also: potency is read from the fitted curve at half-maximal effect; % of control where 0% means no effect; nearly all actives have a fitted effect of over 45% in size
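H1299 (p53-null), stable ts p53-A138V + BP100-Luc; 1000 cells/well, Opti-MEM/10% FBS; cpd 4 pt, 1:5; 24 h, 37 deg C, 5% CO2; detection reagent 10 min RT; luminescence.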
VP16 counter: counter-screen for ROR gamma inhibitors: Gal4-VP16 reporter; hit rate 3.5% among 310,000; Drosophila S2 Gal4-VP16 UAS-luciferase, luminescence, 20 h; Potency, µM (series often up to 53.6 µM), for the others: at the top dose activity, negative = inhibition, actives largely listed as inhibitors;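 also: Gal4-VP16 expression switched on by copper sulfate through the metallothionein promoter; potency is read from the fitted curve at half-maximal effect; % is scaled to controls: 0 for no effect and ±100 for the full control effect; nearly all actives have a fitted effect of over 50% in size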
CtBP-E1A inh: inhibitors of CtBP/E1A interaction; AlphaScreen GST-E1A/His-CtBP binding, 1536-well; active compounds read low; AID 651724; activity change, % (no concentration beside the values); hit rate 0.49% among 340,000; in the data active = activity change below about -65%; inconclusive = mostly about -30% to -63%; also: % is scaled to controls: 0 for no effect and ±100 for the full control effect
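GST-E1A and His-tagged CtBP (125 nM each as 5X stock) were preincubated with pin-transferred compound for 2 h at 37 °C in the dark, then glutathione donor and nickel acceptor beads were added for 1 h before AlphaScreen reading.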
Six1-Eya2 inh: inhibitors of human Six1/Eya2 interaction; Q15475+O00167; AlphaScreen GST-Six1/His-Eya2 binding, biochemical; active compounds read low; activity change, % (no concentration beside the values); hit rate 0.56% among 360,000; AID 651725; in the data active = activity change below about -65%; inconclusive = mostly about -30% to -63%; also: % is scaled to controls: 0 for no effect and ±100 for the full control effect
Target sequence (O00167 whole entry, looked up): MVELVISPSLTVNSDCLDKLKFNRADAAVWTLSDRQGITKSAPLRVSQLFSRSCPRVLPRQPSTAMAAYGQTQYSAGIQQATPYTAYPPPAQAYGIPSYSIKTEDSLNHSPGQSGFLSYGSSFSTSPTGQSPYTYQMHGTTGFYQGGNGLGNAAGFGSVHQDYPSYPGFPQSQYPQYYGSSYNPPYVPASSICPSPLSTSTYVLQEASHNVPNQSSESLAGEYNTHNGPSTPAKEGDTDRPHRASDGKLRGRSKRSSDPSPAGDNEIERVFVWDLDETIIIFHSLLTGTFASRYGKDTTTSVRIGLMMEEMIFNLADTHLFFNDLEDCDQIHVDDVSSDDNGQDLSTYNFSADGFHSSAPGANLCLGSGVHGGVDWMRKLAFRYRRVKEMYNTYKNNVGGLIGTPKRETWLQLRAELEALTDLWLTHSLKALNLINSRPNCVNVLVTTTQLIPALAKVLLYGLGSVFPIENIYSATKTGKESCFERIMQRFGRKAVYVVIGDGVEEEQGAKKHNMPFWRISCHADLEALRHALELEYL
Target sequence (Q15475 whole entry, looked up): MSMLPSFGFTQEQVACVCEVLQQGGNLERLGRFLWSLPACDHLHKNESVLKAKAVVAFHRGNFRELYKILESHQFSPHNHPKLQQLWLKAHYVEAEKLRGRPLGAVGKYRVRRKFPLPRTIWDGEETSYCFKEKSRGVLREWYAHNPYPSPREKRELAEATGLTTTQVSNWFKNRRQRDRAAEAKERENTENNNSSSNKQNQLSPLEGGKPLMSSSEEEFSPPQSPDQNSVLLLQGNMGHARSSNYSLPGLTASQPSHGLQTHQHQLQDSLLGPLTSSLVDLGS
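GST-Six1 + His-Eya2 (5X stock: 250/500 nM); Tris pH 8.0, 300 mM NaCl, 0.05% BSA, 0.02% Tween 20; GSH donor/Ni acceptor beads; 1 h 37 °C dark; AlphaScreen readout.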
* = called active by the depositor; ? = inconclusive; / = no result shown; ! = a repeat was not active; [ ] = another dose, or the depositor's remark. Unless noted, calls follow the shape of the dose curve; as a rule, active = well fitted curve in the direction sought with a large enough effect; inconclusive = small, poorly fitted or top-dose-only effect, or another doubt; inactive = no such curve, though single readings can be large; an effect the other way counts as inactive or inconclusive.

SMILES	RORgamma inh	p53 reactivation	VP16 counter	CtBP-E1A inh	Six1-Eya2 inh
O=C(Nc1cc(S(=O)(=O)N2CCCC2)ccc1Cl)c1cc(F)c(F)c(F)c1F	/	-3.9%	/	4.6	4.4
CN(C(=O)CSc1nnc(-c2ccco2)n1C)C1CCCCC1	/	1.8%	/	-6.1	10.3
CCCOc1ccc(-c2c(C(=O)N/N=C/c3ccsc3)nnn2-c2nonc2N)cc1	7.94µM*	-1.2%	?	/	0.0
O=C(NC(=S)Nc1cccc([N+](=O)[O-])c1)C1CCCCC1	10µM*	?	?	1.1	-2.3
CCc1cc(C)cc(OCCNC(=O)c2ncn[nH]2)c1	-5.1%	-5.5%	7.7%	9.9	-28.4
S=C(NCc1ccco1)N/N=C/c1cccnc1	11.2µM*	-6.1%	?	/	-0.9
CCOC(=O)c1c(NC(=S)N2CCCCC2)sc2c1CCN(C(=O)OCC)C2	-39.9%	-14.8%	-0.2%	-1.9	-16.9
CC#CC(=O)Nc1cc2c(Nc3ccc(F)c(Cl)c3)ncnc2cn1	-1.3%	/	4.4%	/	/
CCN1CCCC1CNC(=O)C(=O)NCCc1ccc(OC)c(OC)c1 (stereo unspecified)	-10.6%	-2.9%	3.3%	6.4	0.6
O=C(OCn1ncc(Cl)c(Cl)c1=O)c1ccc(C(F)(F)F)cc1	?	-9.5%	7.08µM*	5.0	-0.7
O=C(O)Cn1c2ccccc2c2n[nH]c(=S)nc21	-34.9%[1.91 µM]	/	8.6%	-16.1	-0.2
FC(F)Oc1ccc(NC(=S)Nn2cnnc2)cc1	-24.7%	6.8%	-13.5%	0.9	2.2
CCCOc1ccc(CSc2nc3ccccc3[nH]2)cc1	?	13.5%	6.31µM*	17.2	4.8
CC1(C)NC(=O)N(c2ccc([N+](=O)[O-])c(C(F)(F)F)c2)C1=O	?	12.0%	15.8µM*!	5.5	3.6
O=C(O)c1cc(S(=O)(=O)Nc2ccc3cn[nH]c3c2)ccc1O	/	13.2%	/	-12.8	-9.8
COCCCNC(=S)NNC(=S)Nc1cccc(Cl)c1	-28.6%	2.4%	5.8%	/	6.3
O=C(CCC(=O)N1CCCCC1)Nc1ccc(Cl)c(Cl)c1	-14.6%	24.2%	-1.3%	-3.1	9.3
COCCNC(=O)CN1C(=O)COc2ccc(S(=O)(=O)N3CCCCCC3)cc21	-9.1%	-7.9%	7.3%	2.1	0.7
COc1ccc(-c2csc(NC(=S)NC(=O)c3cc4ccccc4o3)n2)cc1Br	-16.2%	5.1%	-4.5%	0.8	1.6
CCOC(=O)Nc1cccc(NC(=O)c2cc(OC)cc(OC)c2)c1	?	-16.0%	-18.8%	-13.6	-11.7
O=S(=O)(c1ccc(NC(=S)NN=Cc2ccccc2O)cc1)N1CCCCC1	/	/	/	-89.3*	-86.3*
COC(=O)c1ccc(CC(=O)c2c(C)cc(O)cc2O)o1	11.2µM*	-6.4%	?	0.0	3.5
CN1/C(=C\C(=O)c2ccco2)C(C)(C)c2ccccc21	?	2.6%	10µM*	13.5	4.0
O=C(NC(=S)Nc1ccc(NC(=O)c2ccccc2)cc1)c1ccc(F)cc1	-39.1%	13.5%	-2.5%	3.7	2.5
O=C(N/N=C/c1ccc(Br)o1)c1ccc2c(c1)OCCO2	11.2µM*	?	?	-11.4	-27.3
SMILES	RORgamma inh	p53 reactivation	VP16 counter	CtBP-E1A inh	Six1-Eya2 inh
Cc1csc(NC(=O)/C=C/c2ccc(C)o2)n1	4.47µM*	?	-16.6%	6.2	0.8
CNC(=O)COc1ccc(-c2nn(C)c(=O)c3ccccc23)cc1	-31.6%	-4.9%	5.3%	-2.5	1.0
Cc1cc(C)cc(OCC(=O)N/N=C/c2ccc([N+](=O)[O-])o2)c1	8.91µM*	11.7%	?	9.2	-14.0
CC1CC(=O)Nc2ccccc2N1C(=O)Cn1cnc2ccccc2c1=O (stereo unspecified)	/	4.0%	/	/	2.0
Cc1cccc(NC(=O)COC(=O)CCc2c[nH]c3ccccc23)c1	/	-2.9%	/	4.3	-4.8
CCCCCCC[C@@H](C/C=C/CCC(=O)N(C)C/C(=C/Cl)C/C(=C\C(=O)N1C[C@H](O)CC1=O)OC)OC	/	-2.2%	/	-3.6	-6.7
CC(/C=N/Nc1nc(C)cc(=O)[nH]1)=C\c1ccccc1	-1.6%	-3.4%	?	-4.3	10.7
COc1ccccc1/C=C/C=N/n1c(-c2cc(-c3ccccc3)n[nH]2)n[nH]c1=S	?	?	3.8%	0.4	-28.6
Cc1cc2cc(CCNC(=O)CCc3ccccc3)c(=O)[nH]c2cc1C	0.5%	4.2%	-28.6%	-1.0	-17.9
CC(C)C(=O)NC(=S)N1CCc2ccccc21	8.91µM*	11.6%	?	-2.1	-0.2
Cc1nc(NNC(=O)c2ccc([N+](=O)[O-])cc2)cc(-c2ccccc2)n1	2.24µM*	-3.5%	7.94µM*	0.5	-12.8
COc1ccc2c(c1)Sc1ccccc1N2	6.31µM*	-1.2%	6.31µM*	?	?
Oc1ccc(C2=Nn3c(nnc3-c3ccco3)SC2)cc1O	-0.5%	4.4%	-8.5%[0.365 µM]	-94.0*	-89.4*
CN(C)c1ccc(NC(=O)c2ccc(Cn3cc([N+](=O)[O-])cn3)cc2)cc1	?	26.6%	-4.8%	?	?
COc1ccc(NC(=S)NCCC(c2ccccc2)c2ccccc2)c(OC)c1	3.98µM*	3.9%	3.16µM*	-21.1	-24.8
Cc1cc(S(=O)(=O)N2CCC(NC(=O)C34CC5CC(CC(C5)C3)C4)CC2)ccc1-n1cnnn1	32.3%	-2.7%	-3.6%	12.3	5.3
Cc1ccc(S(=O)(=O)C=CS(=O)(=O)c2ccc(C)cc2)cc1	/	/	/	-4.5	-26.2
COc1ccc(-c2nc(=S)c3ccc4ccccc4c3[nH]2)cc1	5.62µM*	4.9%	?	3.4	5.8
COc1cc(/C=N\NC(=O)CC(=O)NCCc2ccccc2)ccc1O	0.8%	-1.5%	-24.8%	0.0	8.1
CCOc1ccc(-c2noc(CCC(=O)NCCc3ccccc3)n2)cc1OC	34.3%	/	0.5%	-65.5*	6.7
S=C(NCC1(c2ccccc2)CCCC1)Nc1ccccc1	1.58µM*	-0.9%	6.31µM*	-5.0	-0.3
CC(C)S(=O)(=O)N1CCCC(C(=O)c2cccc(Cl)c2)C1 (stereo unspecified)	0.5%	-2.2%	12.1%	9.4	6.9
CCOC(=O)C1CCN(S(=O)(=O)c2ccc3oc(=O)ccc3c2)CC1	-18.7%	1.6%	-4.7%	23.2	-0.3
C[C@H](CO)N1C[C@H](C)[C@@H](CN(C)C(=O)NC2CCCCC2)Oc2ccc(NC(=O)C3CC3)cc2C1=O	/	/	/	10.8	4.4
Cc1noc(C)c1-c1ccc2ncnc(NCc3cccc(-c4ccccc4)c3)c2c1	7.8%	/	?	/	/
O=C1c2ccccc2C(=O)c2c1cccc2-n1nnc2ccccc21	-8.5%	-0.1%	-10.3%	-6.4	-13.2
O=C(Nc1ccc(S(=O)(=O)N2CCOCC2)cc1)C1CCN(S(=O)(=O)c2ccccc2)CC1	/	3.5%	/	7.8	-4.5
Cc1nc2ccc(NC(=O)c3cc(Cl)ccn3)cc2s1	-33.4%	?	?	-11.9	-14.2
CCOc1cc2[nH]c(=S)n(CC3CCCO3)c(=O)c2cc1OCC (stereo unspecified)	11.2µM*	4.4%	?	-2.7	-6.9

Assay outcomes from PubChem BioAssay.
